High-throughput results deposited in PubChem BioAssay by NMMLSC.
Avidin fluor: avidin bead compound fluorescence profile; Avidin beads, compound fluorescence 488/530 nm, flow cytometry; active compounds read high; fluorescence (KMESF) at 10 µM; 0.38% of 220,000 active; AID 1775; in the data active = fluorescence above about 47
RGS16-Gao: modulates binding between human RGS16 and Galphao | O15492+P09471 | bead-based flow cytometry RGS16-Galphao binding, fluorescence; actives lie on both sides | binding response (% of control), % at 10 µM | 0.38% of 220,000 active | AID 1441;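 also: Galphao activated by GDP with aluminum fluoride before binding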
RGS8-Gao: modulates binding of RGS8 to human Galphao; P09471; multiplexed bead flow cytometry; actives lie on both sides; response (percent of control binding), % at 10 µM; 0.34% of 220,000 active; in the data active = response below about 60% or above about 140%; inactive = in between;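 also: Galphao activated as the GDP aluminium fluoride complex binding bead-coupled RGS8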
Target sequence (P09471 whole entry, looked up): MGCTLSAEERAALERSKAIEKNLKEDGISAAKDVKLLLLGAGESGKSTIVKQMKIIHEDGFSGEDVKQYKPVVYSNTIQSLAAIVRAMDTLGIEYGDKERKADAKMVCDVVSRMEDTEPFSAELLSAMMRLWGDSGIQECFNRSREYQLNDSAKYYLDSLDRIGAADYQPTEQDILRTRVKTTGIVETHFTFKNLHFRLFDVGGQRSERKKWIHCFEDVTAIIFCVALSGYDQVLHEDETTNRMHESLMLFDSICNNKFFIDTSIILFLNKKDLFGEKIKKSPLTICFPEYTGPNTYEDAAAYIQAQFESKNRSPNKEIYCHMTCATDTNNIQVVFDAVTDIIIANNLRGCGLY
RGS4-Gao reg: human RGS4-Galphao interaction regulation. P09471. Multiplexed bead flow cytometry, RGS4-Galphao binding; actives lie on both sides. binding response (% of control), % at 10 µM. 0.33% of 220,000 active; in the data active = binding response below about 49% or above about 150%; inactive = in between;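 also: fluorescent Galphao activated with aluminum fluoride binding bead-coupled RGS4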
GSH bead fluor: compound fluoresces at 488/530 nm on GSH beads | 0.25% of 190,000 active | AID 1776 | GSH beads flow cytometry, compound fluorescence 488/530 nm; active compounds read high | fluorescence (KMESF) at 10 µM; in the data active = fluorescence above about 89;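 also: glutathione beads carrying GST-tagged Bcl family fusion proteins plus one bare bead set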
RGS7-Gao reg: modulates binding of RGS7 to human Galphao; binding response (% of control), % at 10 µM; Multiplexed bead flow cytometry; actives lie on both sides; AID 1439; 0.35% of 220,000 active; P09471; in the data active = binding response below about 49% or above about 150%; inconclusive = no clear call, values can overlap the other calls; inactive = in between;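 also: fluorescent Galphao held in activated GDP-AlF4 state binding bead-coupled RGS7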
RGS4-Gao HTS: regulators of human RGS4-Galphao interaction | shares compounds with RGS16-Gao | 99% of 1,600 active | multiplexed bead flow cytometry, RGS–Galpha-o binding | RGS4–Galpha-o binding response, % at 10 µM;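 also: fluorescently labeled Galpha-o bound to GDP with aluminium fluoride binding biotinylated RGS beads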
Avidin counter: interferes with biotinylated probe binding to avidin beads; shares compounds with RGS16-Gao; AID 1783; streptavidin beads, fluorescein-biotin binding, flow cytometry; inhibition, % at 10 µM; 1,700 tested, under 10 active;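 active = inhibition above 50%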;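 also: median green fluorescence of gated singlet beads compared with DMSO control wells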
RGS8-Gao confirm: RGS8-Galphao interaction regulation, single point confirmation; shares compounds with RGS16-Gao; bead-based flow cytometry RGS8-Galphao binding, fluorescence; actives lie on both sides; binding response (% of control), % at 10 µM; 3% of 1,700 active; AID 1836; in the data active = binding response below about 72% or above about 130%; inactive = in between;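 also: Galphao activated as GDP AlF4 complex before binding bead RGS8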
RGS7-Gao single: RGS7-Galphao interaction regulation, single point confirmation; shares compounds with RGS16-Gao; 7.8% of 1,700 active; response (percent of control binding), % at 10 µM; AID 1837; bead-based flow cytometry RGS7-Galphao binding; actives lie on both sides; in the data active = response below about 75% or above about 130%; inactive = in between;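 also: fluorescent Galphao activated with GDP and aluminum fluoride binding bead-coupled RGS7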
RGS16-Gao conf: confirmation of regulators of human RGS16-Galphao interaction; shares compounds with RGS16-Gao; bead-based flow cytometry, RGS16-Galphao binding; actives lie on both sides; response (% of control binding), % at 10 µM; 4% of 1,700 active; AID 1838; in the data active = response below about 74% or above about 130%; inactive = in between;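 also: Galphao activated as the GDP aluminium fluoride complex binding bead-coupled RGS16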
RGS4-Gao single: RGS4-Galphao interaction regulation, single point confirmation | binding response (% of control), % at 10 µM | 4% of 1,700 active | RGS4-Galphao binding, multiplexed bead flow cytometry; actives lie on both sides | shares compounds with RGS16-Gao | AID 1840; in the data active = binding response below about 74% or above about 130%; inactive = in between
RGS19-Gao conf: RGS19-Galphao interaction regulation, single point confirmation | shares compounds with RGS16-Gao | bead-based flow cytometry RGS19-Galphao binding; actives lie on both sides | response (percent of control binding), % at 10 µM | 5% of 1,700 active | AID 1841; in the data active = response below about 50% or above about 160%; inactive = in between
Target sequence (P09471 whole entry, looked up): as above
Target sequence (P49795 whole entry, looked up): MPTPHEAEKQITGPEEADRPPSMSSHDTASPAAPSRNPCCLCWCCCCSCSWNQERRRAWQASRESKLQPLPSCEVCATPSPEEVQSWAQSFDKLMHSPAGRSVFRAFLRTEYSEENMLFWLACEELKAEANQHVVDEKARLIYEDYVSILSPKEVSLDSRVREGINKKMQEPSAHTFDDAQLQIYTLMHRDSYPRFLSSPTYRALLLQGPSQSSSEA
Each line names hits and unclear results; the compound was inactive in the other large screens (follow-up assays come after a bar, where shown); [ ] = remark or other dose. Most compounds without a hit are left out; they make up all but 1.2% or so of the library. Unless noted, no rule for the calls is given here.

Cc1nnc(N(Cc2ccco2)C(=O)c2cccc(C#N)c2)s1	none
CC(NC(=O)c1sc2cc([N+](=O)[O-])ccc2c1Cl)C(C)(C)C (stereo unspecified)	RGS16-Gao 15 | RGS4-Gao HTS 98 | Avidin counter inactive | RGS8-Gao confirm 65 | RGS7-Gao single inactive | RGS16-Gao conf 41 | RGS4-Gao single inactive | RGS19-Gao conf 16
S=C1N(c2ccccc2)C(c2ccccc2)N2CCCN12 (stereo unspecified)	none
CCC(Cc1ccccc1)NC(=O)C1=C(C)C(=O)OC12CCC(C)CC2 (stereo unspecified)	RGS8-Gao 56, RGS7-Gao reg 32 | RGS4-Gao HTS 59 | Avidin counter inactive | RGS8-Gao confirm inactive | RGS7-Gao single inactive | RGS16-Gao conf inactive | RGS4-Gao single inactive | RGS19-Gao conf inactive
CCNC(=O)c1c(NC(=O)C2COc3ccccc3O2)sc2c1CCCC2 (stereo unspecified)	RGS8-Gao 185[activator], RGS4-Gao reg 170[activator], RGS7-Gao reg 155[activator] | Avidin counter inactive | RGS8-Gao confirm inactive | RGS7-Gao single inactive | RGS16-Gao conf inactive | RGS4-Gao single inactive | RGS19-Gao conf inactive
O=C(COc1ccc(Cl)cc1Cl)c1ccc[nH]1	RGS7-Gao reg inconclusive (no result: GSH bead fluor)
COc1ccc2ccccc2c1CN1CCN(Cc2ccccc2)CC1	none
CCC(C)(C)NC(=O)C(c1cccn1C)N(C(=O)Cn1nnc2ccccc21)c1ccccc1OC (stereo unspecified)	RGS16-Gao 24 | RGS4-Gao HTS 77 | Avidin counter inactive | RGS8-Gao confirm inactive | RGS7-Gao single 48 | RGS16-Gao conf inactive | RGS4-Gao single 60 | RGS19-Gao conf inactive
Cn1c(SCC(N)=O)nnc1-c1ccccc1	none
CCCC(=O)NCCCCNC(=O)CCC	none
CC(OC(=O)Cc1n[nH]c(=O)c2ccccc12)C(=O)Nc1cccc([N+](=O)[O-])c1 (stereo unspecified)	RGS7-Gao reg inconclusive
O=C(COC(=O)c1ccc2[nH]c3c(c2c1)CCCC3)Nc1ccc(Cl)cc1Cl	RGS16-Gao 182.2[activator] | RGS4-Gao HTS 106.8 | Avidin counter inactive | RGS8-Gao confirm inactive | RGS7-Gao single inactive | RGS16-Gao conf inactive | RGS4-Gao single inactive | RGS19-Gao conf inactive
O=C(c1ccc(=O)[nH]c1)N(Cc1cccs1)C1(C(=O)NC2CCCC2)CCCCC1	RGS16-Gao 259[activator], RGS8-Gao 141[activator] | RGS4-Gao HTS 116 | Avidin counter inactive | RGS8-Gao confirm inactive | RGS7-Gao single inactive | RGS16-Gao conf inactive | RGS4-Gao single inactive | RGS19-Gao conf inactive
COc1ccc(C(=O)OC(C)CN2CCOCC2)cc1OC (stereo unspecified)	none
O=C(O)CN1CCN(Cc2ccccc2F)C1=O	none
Cc1ccc(F)cc1NC(=O)C1CC(=O)N(CCc2ccccc2)C1 (stereo unspecified)	RGS7-Gao reg inconclusive
CC(=O)OCC1=C(C(=O)O)N2C(=O)C(NC(=O)c3ccc(COc4cccc(Cl)c4Cl)o3)C2SC1 (stereo unspecified)	none
CC(C)N1CCC(N2CCN(Cc3ccc(C#CC(C)(C)O)s3)CC2CCO)CC1 (stereo unspecified)	Avidin fluor 134, RGS7-Gao reg 275[activator] | RGS4-Gao HTS 142 | Avidin counter inactive | RGS8-Gao confirm inactive | RGS7-Gao single inactive | RGS16-Gao conf inactive | RGS4-Gao single inactive | RGS19-Gao conf inactive
CCC(C)NS(=O)(=O)c1ccc(OCC(=O)NCc2ccccn2)cc1 (stereo unspecified)	none
Cc1ccc2cc(C)c(Sc3nnnn3-c3ccccc3)nc2c1	RGS16-Gao 191[activator] | RGS4-Gao HTS 112 | Avidin counter inactive | RGS8-Gao confirm inactive | RGS7-Gao single inactive | RGS16-Gao conf inactive | RGS4-Gao single inactive | RGS19-Gao conf inactive
CCC/C(O)=C1\C(=O)CC(c2ccccc2)CC1=NCCc1c(C)[nH]c2ccc(C)cc12 (stereo unspecified)	RGS16-Gao 14, RGS8-Gao 52 | RGS4-Gao HTS 52
COc1ccc(OCC(=O)Nc2ccccc2OC)cc1	RGS8-Gao 153.1[activator] | RGS4-Gao HTS 116.3 | Avidin counter inactive | RGS8-Gao confirm inactive | RGS7-Gao single inactive | RGS16-Gao conf inactive | RGS4-Gao single inactive | RGS19-Gao conf inactive
Cc1ccc(C)c(CN2CCNC2=O)c1	RGS16-Gao 7.9, RGS8-Gao 13, RGS4-Gao reg 20, RGS7-Gao reg 15 | Avidin counter inactive | RGS8-Gao confirm inactive | RGS7-Gao single inactive | RGS16-Gao conf inactive | RGS4-Gao single inactive | RGS19-Gao conf inactive
COc1n[nH]c(C(=O)Nc2nc3ccccc3s2)c1[N+](=O)[O-]	RGS7-Gao reg inconclusive
C=CCC(COCc1ccccc1)NS(=O)(=O)c1ccccc1Br (stereo unspecified)	RGS7-Gao reg inconclusive (no result: GSH bead fluor)
CCN(CC)C1=CC2=CC(=C(C#N)C#N)CCC2CC1 (stereo unspecified)	RGS4-Gao reg 165.0[activator] | Avidin counter inactive | RGS8-Gao confirm inactive | RGS7-Gao single 166.8[activator] | RGS16-Gao conf inactive | RGS4-Gao single 129.5[activator] | RGS19-Gao conf 362.9[activator]
Oc1ccc(-c2n[nH]c(=S)n2-c2ccc3c(c2)OCCO3)c(O)c1	RGS16-Gao 15 | RGS4-Gao HTS 99 | Avidin counter inactive | RGS8-Gao confirm inactive | RGS7-Gao single inactive | RGS16-Gao conf inactive | RGS4-Gao single inactive | RGS19-Gao conf inactive
CC(C)(C)SCCNS(=O)(=O)c1ccc2ccccc2c1	none
Cc1nc(C(=O)N/N=C/c2[nH]ncc2Br)cs1	RGS7-Gao reg inconclusive (no result: GSH bead fluor)
COc1ccc(NC(=O)C2CCCC2)cn1	none
N#C/C(=C(/O)CSc1nnc(Cc2cccs2)n1C1CCCCC1)c1nc2ccccc2[nH]1	RGS8-Gao 51, RGS4-Gao reg 33, GSH bead fluor 228, RGS7-Gao reg 46 | Avidin counter inactive | RGS8-Gao confirm inactive | RGS7-Gao single inactive | RGS16-Gao conf inactive | RGS4-Gao single inactive | RGS19-Gao conf inactive
CC(C)CC(NC(=O)c1ccccc1)C(=O)OCC(=O)Nc1ccc(Br)cn1 (stereo unspecified)	Avidin fluor 346, RGS7-Gao reg 238[activator] | RGS4-Gao HTS 137 | Avidin counter inactive | RGS8-Gao confirm inactive | RGS7-Gao single inactive | RGS16-Gao conf inactive | RGS4-Gao single inactive | RGS19-Gao conf inactive
